Screening data as filed in PubChem BioAssay.
MBNL1 CUG block = MBNL1-poly(CUG) RNA binding inhibition; Q9NR56; TR-FRET MBNL1-His/biotin-(CUG)12 binding, 665/545 ratio; Potency, µM (top dose mostly 57.5 µM), usual class: inhibitors; hit rate 0.036% among 280,000; active = well fitted inhibition curve with a large enough effect in the signal ratio, with a control signal flat, not every such curve was filed as active; inconclusive = small, poorly fitted or top-dose-only effect, or effect the other way, or a change in a side signal; inactive = no such curve, though single readings can be large or run the other way; the % refers to the signal ratio
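TR-FRET readout: Ex 340 nm, 665/545 nm emission ratio, normalized to buffer-only (basal) and MBNL1-(CUG)12 controls. Complex of MBNL1-His with Biotin-(CUG)12, compounds 92 nM–58 uM, incubated 60 min at room temperature.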
Six1-Eya2 inh = Six1/Eya2 interaction inhibition; Q15475+O00167; AlphaScreen GST-Six1/His-Eya2 binding, biochemical; stronger effect = lower value; activity change, % (test concentration not listed); hit rate 0.56% among 360,000; AID 651725; in the data active = activity change below about -65%; inconclusive = mostly about -30% to -63%
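Homogeneous AlphaScreen proximity assay pairing GST-Six1 with His-tagged Eya2 (added as 5X mix: 250 nM and 500 nM) in 50 mM Tris pH 8.0, 300 mM NaCl, 1 mM TCEP. Glutathione donor and nickel acceptor beads; 1 h, 37 °C, dark.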
CBFb-RUNX1 inh = inhibitors of human CBF-beta and RUNX1 interaction; 230,000 tested, under 10 active; AID 1477; AlphaScreen CBFb-His/RUNX1-biotin binding, biochemical; Q01196+Q13951; Potency, µM (top dose mostly 59.8 µM), most hits filed as inhibitors
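AlphaScreen binding: CBFb-His and RUNX1-biotin (30 nM each) preincubated 20 min, compound added for 15 min, then nickel and streptavidin beads for 90 min, all at room temperature. Disruption of the interaction by any mechanism counts as activity.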
CtBP-E1A blk = CtBP/E1A binding inhibition; AlphaScreen GST-E1A/His-CtBP binding, 1536-well; stronger effect = lower value; activity change, % (test concentration not listed); hit rate 0.49% among 340,000; AID 651724; in the data active = activity change below about -65%; inconclusive = mostly about -30% to -63%
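Homogeneous bead-based format: GST-tagged E1A captured on glutathione donor beads, His-tagged CtBP on nickel acceptor beads; compounds precede bead addition by 2 h at 37 °C.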
Gal4-VP16 FLuc = inhibits Gal4-VP16 luciferase reporter, ROR gamma counter-screen. Drosophila S2 Gal4-VP16 UAS-luciferase, luminescence, 20 h. Potency, µM (highest dose often 53.6 µM), usual class: inhibitors. hit rate 3.5% among 310,000;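 also: Gal4-VP16 expression switched on by copper sulfate through the metallothionein promoter; nearly all actives have a fitted effect of over 50% in size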
RORgamma inh = blocks mouse ROR gamma transcriptional activity. AID 2551. Drosophila S2 Gal4-RORgamma UAS-luciferase reporter, 20 h. hit rate 5.4% among 310,000. P51450. Potency, µM (highest dose often 53.6 µM), usual class: inhibitors; also: nearly all actives have a fitted effect of over 60% in size
Target sequence (P51450 whole entry, looked up, the tested form may be a part): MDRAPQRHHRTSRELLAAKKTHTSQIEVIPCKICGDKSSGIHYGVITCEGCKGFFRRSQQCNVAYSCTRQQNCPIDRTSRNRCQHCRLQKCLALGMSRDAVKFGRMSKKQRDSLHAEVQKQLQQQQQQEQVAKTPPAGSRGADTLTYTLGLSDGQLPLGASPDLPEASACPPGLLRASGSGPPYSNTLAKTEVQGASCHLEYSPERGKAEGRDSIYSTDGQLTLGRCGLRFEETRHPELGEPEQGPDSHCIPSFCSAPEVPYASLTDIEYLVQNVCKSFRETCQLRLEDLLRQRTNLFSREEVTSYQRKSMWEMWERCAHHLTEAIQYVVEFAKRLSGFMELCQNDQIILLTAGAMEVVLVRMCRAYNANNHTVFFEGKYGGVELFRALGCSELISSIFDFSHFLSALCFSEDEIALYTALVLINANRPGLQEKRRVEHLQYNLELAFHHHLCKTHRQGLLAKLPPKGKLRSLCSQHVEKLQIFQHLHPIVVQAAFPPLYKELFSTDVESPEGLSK
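Schneider cells (Drosophila), stable Gal4 DBD–ROR gamma + UAS-luc; 1 hr cmpd preincubation; Cu2+ induction 700 uM final; 20 hr ambient; luminescence.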
Hits are given with their value; . = inactive; ? = inconclusive; / = no result given. A selection: hits, their analogues and other compounds. The true share with any hit is near 5.5%. Unless noted, calls follow the shape of the dose curve; as a rule, active = well fitted curve in the direction sought with a large enough effect; inconclusive = small, poorly fitted or top-dose-only effect, or another doubt; inactive = no such curve, though single readings can be large; an effect the other way counts as inactive or inconclusive.

SMILES | MBNL1 CUG block | Six1-Eya2 inh | CBFb-RUNX1 inh | CtBP-E1A blk | Gal4-VP16 FLuc | RORgamma inh
COc1ccc(CCNC(=O)c2ccc3c(c2)OCCO3)cc1 | . | . | . | . | . | .
O=C(COc1ccc2c(c1)OCO2)Nc1nccs1 | . | . | / | . | ? | 10µM
OCC[C@@H]1C[C@H](O)[C@@H](O)[C@]2(OCc3ccc4ccccc4c32)O1 | / | . | / | . | / | /
C=CCSc1n[nH]c(-c2cccs2)n1 | . | . | . | / | ? | 11µM
O=C(C1CCCN(S(=O)(=O)c2ccc(F)cc2)C1)N1CCCCCC1 (configuration not stated) | . | . | / | . | . | .
N#CCCC1(CCC#N)c2ccccc2C(=O)c2ccccc21 | / | . | / | . | / | /
CCOC(=O)C1=C(COC(=O)c2cccnc2Cl)NC(=O)NC1C (configuration not stated) | / | . | / | . | / | /
O=C(NN=C1c2ccccc2-c2ccccc21)c1ccccn1 | . | . | . | ? | 4.5µM | 3.2µM
COc1cccc(-c2cc(C(=O)Nc3cccc(O)c3)no2)c1 | . | . | . | . | 2.5µM | 0.89µM
CCOC(=O)c1c(-c2ccc(C)cc2)csc1NC(=S)NC(=O)c1ccccc1 | . | . | . | . | 2.8µM | 3.2µM
Cc1ccc(-c2n[nH]c(=S)n2/N=C/C=C\c2ccccc2[N+](=O)[O-])cc1 | . | . | . | . | . | ?
COc1ccc(C(=O)NC(=S)NCc2ccco2)cc1 | . | . | . | . | 11.2µM | 6.31µM
c1ccc(COc2ncnc3c2ncn3CCCNCCN2CCOCC2)cc1 | / | . | / | . | / | /
COc1ccc(-n2c(C)nc3cc(C(=O)N4CCOCC4)ccc32)cc1 | . | . | . | . | . | 2µM
O=C(N/N=C/C=C/c1ccc(Br)cc1)C(O)c1ccccc1 (configuration not stated) | . | . | . | / | ? | 11µM
O=C(OCc1c(F)cccc1Cl)c1cccc(S(=O)(=O)N2CCOCC2)c1 | / | . | / | . | / | /
Oc1ccccc1/C=N/NC(=S)NC1CC2C=CC1C2 (configuration not stated) | . | -82 | ? | -86 | 5µM | 3.2µM
O=[N+]([O-])c1ccccc1CCc1cnc(Cl)s1 | . | . | / | . | . | .
NNC(=S)NC1CCCCCCCCCCC1 | . | . | . | / | 2.8µM | 0.28µM
CC(=O)OC1CC[C@]2(C)C(CC[C@@]3(C)C2C(=O)C=C2C4C(C)C(C)CC[C@@]4(C(=O)O)CCC23C)C1(C)C (some centres not stated) | / | / | / | / | . | 0.63µM
Cc1cc(C)c(S(=O)(=O)N(C)CC(=O)NCCN2CCOCC2)c(C)c1 | . | . | / | . | . | .
O=C(NC(=S)N1CCN(c2ccc(Cl)cc2[N+](=O)[O-])CC1)c1cccs1 | ? | . | . | . | / | 0.282µM
O=[N+]([O-])c1ccc(Sc2nnnn2-c2ccccc2)nc1 | / | . | . | . | ? | 3.5µM
Cn1cccc1CNC(=S)Nc1ccccc1F | . | . | . | . | . | 13µM
O=C(NCc1ccco1)c1cc2ccc(O)cc2oc1=O | ? | . | . | . | 10µM | 10µM
SMILES | MBNL1 CUG block | Six1-Eya2 inh | CBFb-RUNX1 inh | CtBP-E1A blk | Gal4-VP16 FLuc | RORgamma inh
O=S(=O)(c1ccc(Br)cc1)c1cnc2ccccc2n1 | / | . | . | . | ? | 11µM
CC1=C(C(=O)N(C)C)CC(CC(=O)NCCCCc2ccccc2)C(=O)N1CCCN1CCCC1=O (configuration not stated) | / | . | / | . | / | /
Cc1ccc(N(C)S(=O)(=O)c2cccc(C(=O)OCC(=O)N3CCCC(C)C3)c2)cc1 (configuration not stated) | / | . | / | . | / | /
CC1CCCN(c2ncnc3c2cnn3-c2ccccc2)C1 (configuration not stated) | . | . | . | . | 5µM | ?
Cc1cc(C(=O)NC2CCC(O)CC2)c(C)o1 (configuration not stated) | / | . | / | . | / | /
Cc1noc(C)c1-c1ccc2ncnc(NCc3ccc(-c4ccccc4)cc3)c2c1 | / | / | . | / | . | ?
O=C(O)c1ccc(-n2c(-c3ccccc3)n[nH]c2=S)cc1 | . | . | . | . | . | .
CC(C)COC(=O)N1CCCCC1c1cc(C(=O)NCc2ccc(F)cc2)no1 (configuration not stated) | / | . | / | . | / | /
O=C(Nc1nc2n(n1)C(c1ccccc1)CC(c1ccc(Cl)cc1)N2)c1ccco1 (configuration not stated) | . | . | . | . | 5µM | 2.5µM
C/C(=N\NC(=O)c1ccc(Cl)cc1)c1cccc(NC(=O)C(C)C)c1 | . | . | . | . | . | 11µM
CC(CC(=O)c1ccccc1)=NCCCN=C(C)CC(=O)c1ccccc1 | / | . | / | . | / | /
CC(C)(C)N(Cc1ccccc1)C(=O)COC(=O)C1CCCCC1 | / | . | / | . | / | /
Cc1ccc(S(=O)(=O)Nc2ccc(O)c(Sc3ncn[nH]3)c2)cc1 | . | . | . | . | . | .
Cc1ccccc1-n1c(-c2csc3ccccc23)n[nH]c1=S | . | . | . | . | ? | 1.12µM
COC(=O)c1cn(NC(=O)c2cnccn2)c(=O)c2ccccc12 | . | ? | . | ? | ? | 13µM
